According to ChEMBL document CHEMBL3988442, “University of Dundee, Small-Polar-MMV Screening Library” (2021):
The campaign covered roughly 38,000 compounds. About 1,200 (3.2%) showed an effect of 50% or more. The median lay at about -58%. Many of the other results were omitted from the sample, so strong results are more common in it than they were.

tested on: Plasmodium falciparum; experiment: Calibr Malaria Delayed Death Assay SOP; assay type: functional, organism-based; set-up: scale not given: in the data most compounds retested in dose-response had high values; settings: concentration 4.99e-06 (unit not given; other assays of the set use mol/L)

Compound | Percent Effect
O=C(NCc1cc2n(n1)CCCNC2)C1(c2ccc(Cl)cc2)CCC1 | -15.95%
COCCN(C)C[C@@H]1CCC[C@@H]2CN(Cc3ccc(OC)nc3)C[C@@H]21.O=C(O)C(F)(F)F.O=C(O)C(F)(F)F | 78.92%
O=C(NCc1cc2n(n1)CCCNC2)c1cn2cc(Cl)ccc2n1 | -49.2%
C1CC(CO[C@@H]2CC[C@H]3[C@H]2OCCN3CC2CCOCC2)CCO1.O=C(O)C(F)(F)F | -39.09%
Cc1nc(CN2CCC(N(C)Cc3noc(C4CC4)n3)C2)oc1C (centres undefined) | -157.8%
CC(C)(C)n1cc(C2=CCN(CCN3CCCCCC3)CC2)cn1 | 70.18%
COCCN(C/C=C/c1ccccc1)Cc1nccs1 | -11.48%
CC(C)(C)OC(=O)NC1CCCN(Cc2cccc(O)c2)C1 (centres undefined) | 51.54%
COCC(=O)N1CCC2(COCc3c(C)nc(N(C)C)nc32)C1 (centres undefined) | -113.3%
Cn1cc(C(NCCc2ccccn2)c2cccc(F)c2)cn1 (centres undefined) | -2.846%
Clc1ccc(C(CNCc2ccncc2)n2cccn2)cc1 (centres undefined) | -53.83%
CCN1CCC(N2C[C@@H](C(=O)O)[C@H](c3cccc(OC)c3)C2)CC1 | -103.5%
CCc1ccccc1OCCN1C[C@@H](NS(C)(=O)=O)[C@H](C(C)C)C1 | 45.03%
O=C(O)C(F)(F)F.O=C(O)C(F)(F)F.O=C(O)C(F)(F)F.c1coc(CN2CCC3(CC2)COCCN(CCN2CCCC2)C3)c1 | -114.4%
CC(C)OCCCNC(=O)NCc1cccc(-n2ccnc2)c1 | -80.58%
CCc1ocnc1C(=O)N1CCOC(c2nc(C(C)C)n[nH]2)C1 (centres undefined) | -32.06%
COc1cccc(CN(C)Cc2cc(C#N)ccc2F)c1OC | -37.67%
C1=C(CNC2CCc3ncnn3C2)COc2ccccc21 (centres undefined) | -78.33%
CSc1nccn1-c1cccc(C(=O)NCCN2CCS(=O)(=O)CC2)c1 | -149.1%
CC(NC(=O)c1cccs1)(C(N)=O)c1cccc(C(F)(F)F)c1 (centres undefined) | -110.1%
O=C(Cc1cccc(F)c1)NC1CCCc2cn[nH]c21 (centres undefined) | -5.228%
CN1C[C@H](O)[C@]2(CCN(C(=O)NCc3ccccc3)C2)S1(=O)=O | -19.04%
Cc1nc(C)n(C2CCCN(C(=O)c3cn4cccnc4n3)C2)n1 (centres undefined) | -31.26%
CC(=O)N1CCC(NC(=O)c2cc(Cl)ccc2O)CC1 | -71.2%
COCCOc1ccccc1CNCC1COC2(CCCC2)O1 (centres undefined) | 73.59%

Compound | Percent Effect
NC(=O)CS(=O)(=O)Cc1csc(-c2ccc(F)cc2)n1 | -114.2%
CC(C)N(C)Cc1cnc2n1CCN(Cc1cccc(C#N)c1)C2 | 10.5%
CCc1n[nH]c(C2CN(C(=O)COCC(F)(F)F)CCO2)n1 (centres undefined) | -109.1%
CNC(=O)[C@H]1C[C@@H]2CN(C(=O)NCCc3ccccc3)C[C@H]1O2 | -57.69%
Cc1c[nH]c(CN2CCC3(CCCN(Cc4ccc(F)c(F)c4)C3)C2)n1 (centres undefined) | 79.41%
CCC(NCc1ccccc1C)c1ccccc1OCC(=O)NC (centres undefined) | 78.75%
O=S(=O)(c1ccc(F)cc1F)N1CCCCC1c1nnc2n1CCCC2 (centres undefined) | -68.7%
CCC(Nc1nc(C)nc2onc(C)c12)c1cccs1 (centres undefined) | 19.14%
CC(C)S(=O)(=O)CCN1CCN(C(C#N)c2ccccc2)CC1 (centres undefined) | -69.53%
Cc1nn(C)c(C)c1CCC(=O)OCC(=O)N1CCc2sccc2C1 | -33.28%
CS(=O)(=O)N1C[C@H]2CCC[C@@]2(COc2ccccn2)C1.O=C(O)C(F)(F)F | 2.668%
Clc1ccc(C2(NCc3noc(C4CC4)n3)CCCC2)cc1 | 66.68%
CNS(=O)(=O)c1cccc(C(C)NCc2ccc(F)c(F)c2)c1 (centres undefined) | 8.659%
O=C(COc1coc(CN2CCCC2)cc1=O)Nc1ccc(Cl)c(Cl)c1 | -65.99%
Cc1ccnc(NC(=O)CCNC(=O)c2ccccc2Cl)c1 | -154.4%
O=C(CN1CCc2onc(-c3ccccc3F)c2C1)NC1CC1 | -100.2%
Cc1nn(CC(=O)N2CCN(Cc3cnn(C)c3C)CC2)cc1Cl | -81.13%
O=C(O)C(F)(F)F.O=C(O)C(F)(F)F.c1nc(CNC2CCOCC2)c2n1CCCN(CC1CC1)C2 | -115.6%
CC(C)NC1CC2(CCNCC2)c2cc(F)ccc21.Cl.Cl (centres undefined) | 6.754%
CNc1oc(-c2ccc(S(=O)(=O)N(C)C)o2)nc1C#N | -61.71%
CC(C)(C)C1CC(=O)Nc2c1cnn2Cc1ccco1 (centres undefined) | -56.11%
Cc1ccc(-c2cc(C(F)(F)F)nc(N3CCOCC3)n2)s1 | -16.11%
CCCn1nc2c(cc1=O)CN(Cc1nc(CCOC)no1)CC2 | 60.93%
COc1cc(C(=O)NS(=O)(=O)c2cc(Cl)sc2Cl)ccc1OC(F)F | -57.9%
COc1ccccc1CC(=O)N1CC[C@H](O)[C@]2(CCCO2)C1 | -156.8%

Compound | Percent Effect
CC(C(=O)N1CCc2sccc2C1)N1CCC(N2CCCC2)CC1 (centres undefined) | 51.04%
C[C@H]1C[C@@H]2CCN(C(=O)c3cnccn3)C[C@H]2O1 | -123.8%
CC(CC(=O)N1CCCN(Cc2cscn2)CC1)n1cccc1 (centres undefined) | 4.954%
Cc1c[nH]c(CN(C)C(=O)C(C)(C)NC(=O)c2cccs2)n1 | -87.6%
CN(C)CCOCc1cncc2c1CCN(C(=O)C1CCOCC1)C2.O=C(O)C(F)(F)F.O=C(O)C(F)(F)F | -70.85%
CC(C)Nc1nc2c(cc1C(=O)O)CCN(Cc1ccsc1)CC2.O=C(O)C(F)(F)F.O=C(O)C(F)(F)F | -107.1%
Cc1cc(C(C)(O)CNC(=O)CCOCC(C)C)c(C)o1 (centres undefined) | -34.27%
Cc1ccc(C(=O)N2C[C@H]3CCC[C@@]3(COc3ccccn3)C2)nc1.O=C(O)C(F)(F)F.O=C(O)C(F)(F)F | 6.864%
O=S(=O)(Nc1ccc2c(c1)OCCO2)N1CCCCC1 | -170%
Cc1csc2ncc(-c3ccnc(N4CCC[C@@H]4CO)n3)c(=O)n12 | -191.9%
CC(C)n1ccnc1CN1CCOC(CCc2ccccc2)C1 (centres undefined) | 7.997%
CC(C)Cc1cc(-c2cc(-c3ccc[nH]3)nc(N)c2C#N)n[nH]1 | 60.25%
CN(Cc1ncc(C(C)(C)C)o1)CC1CCCN1c1cccnn1 (centres undefined) | 79.78%
Cc1noc(C)c1C(=O)NCc1cc[nH]n1 | -1.688%
CCOc1cccc(CNc2ccccc2C(=O)OC)c1O | -51.83%
CCN(Cc1ccncc1)C(=O)CCn1c(C)cc2ccccc21 | 55.24%
COc1cc(CN2CCCC2)ccc1OC12CCCN(CC1)C2 (centres undefined) | -168.7%
Clc1snnc1CN1CCCC1Cn1cncn1 (centres undefined) | -22.89%
COc1ccc(-c2cc(C3(O)CCOC(C)(C)C3)on2)cc1 (centres undefined) | -20.9%
O=C(C1CCC2(CCN(Cc3cccnc3)CC2)CO1)N1CCCC1.O=C(O)C(F)(F)F.O=C(O)C(F)(F)F (centres undefined) | -51.34%
CC(NCc1ccccn1)c1cc2c(cc1Br)OCCO2 (centres undefined) | 22.3%
CCN(C(=O)CN1CCCC1c1ccc(F)cc1)c1ccccc1C (centres undefined) | -25.99%
CCOc1ccc(Cl)cc1CNCCCn1ccnc1 | 51.78%
CCc1ccc(-c2cc(C(F)(F)F)nc(N3CCC(N)CC3)n2)cc1 | 81.95%
CSCc1cc(F)ccc1CNC(=O)N1CCC[C@@H]1CO | -21.18%

Compound | Percent Effect
Cc1cc2ccccc2n1CCC(=O)NCCN(C)S(C)(=O)=O | -87.62%
Cc1cccc(CNC2CC3(CCN(CCO)CC3)c3ccccc32)n1.O=C(O)C(F)(F)F.O=C(O)C(F)(F)F (centres undefined) | 77.51%
O=C(O)c1cc(/C=C/c2ccccc2)ncn1 | -169%
Cc1cc(N2CCOCC2)ccc1NC(C)c1nc(C(C)C)no1 (centres undefined) | -4.816%
CC(C)(C)c1cn2c(n1)C(CNCc1ccccn1)CCC2 (centres undefined) | 92.56%
CCCc1nc2c(c(C)c(C)n2Cc2ccncc2)c(N)c1CC | 59.32%
O=C(NCCc1ccncc1)c1cccc(S(=O)(=O)NC2CCOC2)c1 (centres undefined) | -7.029%
COCCNS(=O)(=O)c1cccc2c1CN(C(=O)c1cc(C)on1)CC2 | -82.56%
CC(C)N1CCC2(CC1)CC(NCc1ccccn1)c1ccccc1O2.O=C(O)C(F)(F)F.O=C(O)C(F)(F)F.O=C(O)C(F)(F)F (centres undefined) | 70.65%
Cn1cccc1C(O)CNC(=O)COc1ccc(Cl)cc1Cl (centres undefined) | -33.74%
CC(=O)NCCOc1cccc(Br)c1 | -82.47%
Cc1ncsc1C(=O)OCC1CCN(c2ccccc2)C1 (centres undefined) | 9.637%
CCCNc1cc(C(=O)N2CCOCC2)nc(C)n1 | -41.3%
O=C1c2ccccc2C(=O)N1CC(O)Cn1nc(-c2cccs2)oc1=O (centres undefined) | 1.705%
COCCN(C(=O)c1c[nH]c2ncccc12)C1CCCC1 | -27.67%
CC(C)Nc1ncccc1C(=O)NCc1ncc[nH]1 | -116.1%
Cc1ccc(CN2CC[C@H]3CO[C@H](CN(C)C)[C@H]3C2)o1 | -9.526%
Cc1ccc(CN2CCCn3c(nc(Cn4ccnc4)cc3=O)C2)s1 | -9.733%
Cn1cccc1C(=O)N1CCCn2nc(CCC(=O)NC3CC3)cc2C1 | -14.31%
Cc1ccc(C(C)NCc2cn(CCC(N)=O)c3ccccc23)cc1C (centres undefined) | 82.29%
CCn1c(CN(C)Cc2csc(C)n2)nc2cc(F)ccc21 | 60.85%
CN(C)C(=O)c1nn(C)c2c1CN(Cc1ccoc1)C2 | -66.64%
N#Cc1cccc(S(=O)(=O)N2CC(CC(=O)O)c3ccccc32)c1 (centres undefined) | -122.6%
Cc1ccc(CNCc2nccn2C)c(OC(C)(C)C)c1 | 8.3%
